Reference: PubChem BioAssay AID1159580 (chemical genetic matrix, 2015)
The campaign covered roughly 5,500 compounds. About 2,000 (36%) were called active. Inconclusive results (about 18%) are left out. Rule as the data show it: active = normalized growth mostly below about 0.91 (no sharp cut-off); inconclusive = no clear call, values can overlap the other calls; inactive = mostly above about 0.92. This is one part of the list.

Assay: chemical genetic growth profiling, strain panel (AID 1159580);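 also: tested at 20 µM; growth read once vehicle control cultures reached saturation at 30 °C; 1 = growth at the plate median or of vehicle wells; lower values mean less growth of the strain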
Details: growth OD

Measured: normalized growth

CN1CCC(=C2c3ccccc3Sc3ccccc32)CC1
inactive: S. cerevisiae deletion strains, locus YJR075W, strain HOC1, hits give low values 0.935 | S. cerevisiae deletion strains, locus YKL009W, strain mrt4, hits give low values 0.982 | S. cerevisiae deletion strains, locus YKL068W, hits give low values 1 | S. cerevisiae deletion strains, locus YKL085W, strain MDH1 (second series), hits give low values 0.999 | S. cerevisiae deletion strains, locus YKL085W, strain MDH1, hits give low values 0.999 | S. cerevisiae deletion strains, locus YKL160W, strain elf1, hits give low values 1 | S. cerevisiae deletion strains, locus YKL190W, strain CNB1, hits give low values 1 | S. cerevisiae deletion strains, locus YKR001C, strain vps1, hits give low values 0.996 | S. cerevisiae deletion strains, locus YKR026C, strain gcn3, hits give low values 1.03 | S. cerevisiae deletion strains, locus YKR091W, strain srl3, hits give low values 1.03 | S. cerevisiae deletion strains, locus YLL001W, strain dnm1, hits give low values 1.03 | S. cerevisiae deletion strains, locus YLL026W, hits give low values 1.02 | S. cerevisiae deletion strains, locus YLL041C, strain sdh2, hits give low values 1.01 | S. cerevisiae deletion strains, locus YLR027C, strain aat2, hits give low values 1.02 | S. cerevisiae deletion strains, locus YLR058C, strain SHM2, hits give low values 1 | S. cerevisiae deletion strains, locus YLR102C, strain apc9, hits give low values 1.01 | S. cerevisiae deletion strains, locus YLR113W, strain HOG1, hits give low values 0.979 | S. cerevisiae deletion strains, locus YLR221C, strain rsa3, hits give low values 1 | S. cerevisiae deletion strains, locus YLR258W, strain gsy2, hits give low values 1.04 | S. cerevisiae deletion strains, locus YLR262C, strain YPT6 (second series), hits give low values 1.13 | S. cerevisiae deletion strains, locus YLR268W, strain sec22, hits give low values 1.06 | S. cerevisiae deletion strains, locus YLR320W, strain mms22, hits give low values 1.01 | S. cerevisiae deletion strains, locus YLR330W, strain CHS5, hits give low values 0.994 | S. cerevisiae deletion strains, locus YLR342W, strain FKS1 (second series), hits give low values 0.859 | S. cerevisiae deletion strains, locus YLR342W, strain FKS1, hits give low values 1.03 | S. cerevisiae deletion strains, locus YLR357W, strain rsc2, hits give low values 1.04 | S. cerevisiae deletion strains, locus YLR370C, strain arc18, hits give low values 1.02 | S. cerevisiae deletion strains, locus YLR371W, strain rom2, hits give low values 1.02 | S. cerevisiae deletion strains, locus YLR384C, strain iki3, hits give low values 1.02 | S. cerevisiae deletion strains, locus YLR418C, strain cdc73, hits give low values 0.874 | S. cerevisiae deletion strains, locus YML016C, strain PPZ1, hits give low values 0.998 | S. cerevisiae deletion strains, locus YML032C, strain rad52, hits give low values 1.01 | S. cerevisiae deletion strains, locus YML120C, strain ndi1, hits give low values 0.985 | S. cerevisiae deletion strains, locus YML124C, strain tub3, hits give low values 1.02 | S. cerevisiae deletion strains, locus YMR058W, strain fet3, hits give low values 1.01 | S. cerevisiae deletion strains, locus YMR078C, strain ctf18, hits give low values 1 | S. cerevisiae deletion strains, locus YMR125W, strain sto1, hits give low values 1.03 | S. cerevisiae deletion strains, locus YMR129W, hits give low values 1.01 | S. cerevisiae deletion strains, locus YMR205C, strain PFK2, hits give low values 1.06 | S. cerevisiae deletion strains, locus YMR223W, strain ubp8, hits give low values 0.962 | S. cerevisiae deletion strains, locus YMR231W, strain pep5, hits give low values 1.02 | S. cerevisiae deletion strains, locus YMR263W, strain SAP30, hits give low values 0.969 | S. cerevisiae deletion strains, locus YMR307W, strain GAS1, hits give low values 1.05 | S. cerevisiae deletion strains, locus YNL067W, strain RPL9B, hits give low values 0.997 | S. cerevisiae deletion strains, locus YNL071W, strain lat1, hits give low values 1.01 | S. cerevisiae deletion strains, locus YNL128W, strain TEP1, hits give low values 1.01 | S. cerevisiae deletion strains, locus YNL153C, strain GIM3, hits give low values 0.982 | S. cerevisiae deletion strains, locus YNL183C, strain NPR1, hits give low values 0.892 | S. cerevisiae deletion strains, locus YNL209W, strain ssb2, hits give low values 1 | S. cerevisiae deletion strains, locus YNL233W, strain BNI4, hits give low values 1 | S. cerevisiae deletion strains, locus YNL248C, strain rpa49, hits give low values 0.958 | S. cerevisiae deletion strains, locus YNL250W, strain rad50, hits give low values 1.01 | S. cerevisiae deletion strains, locus YNL271C, strain bni1, hits give low values 1.02 | S. cerevisiae deletion strains, locus YNL298W, strain CLA4, hits give low values 1 | S. cerevisiae deletion strains, locus YNL307C, strain MCK1, hits give low values 0.993 | S. cerevisiae deletion strains, locus YNL322C, strain KRE1 (second series), hits give low values 1.03 | S. cerevisiae deletion strains, locus YNL322C, strain KRE1, hits give low values 1.01 | S. cerevisiae deletion strains, locus YNR049C, strain mso1, hits give low values 1.02 | S. cerevisiae deletion strains, locus YNR052C, strain pop2, hits give low values 0.973 | S. cerevisiae deletion strains, locus YOL006C, strain TOP1, hits give low values 0.879 | S. cerevisiae deletion strains, locus YOL012C, strain htz1 0.875 | S. cerevisiae deletion strains, locus YOL147C, strain pex11, hits give low values 1.01 | S. cerevisiae deletion strains, locus YOR001W, strain rrp6, hits give low values 0.97 | S. cerevisiae deletion strains, locus YOR061W, strain CKA2, hits give low values 1.01 | S. cerevisiae deletion strains, locus YOR069W, strain VPS5, hits give low values 0.996 | S. cerevisiae deletion strains, locus YOR070C, strain gyp1, hits give low values 1.02 | S. cerevisiae deletion strains, locus YOR080W, strain dia2, hits give low values 1.03 | S. cerevisiae deletion strains, locus YOR083W, strain WHI5, hits give low values 0.96 | S. cerevisiae deletion strains, locus YOR106W, strain vam3, hits give low values 0.966 | S. cerevisiae deletion strains, locus YOR136W, strain idh2, hits give low values 1.04 | S. cerevisiae deletion strains, locus YOR144C, strain elg1, hits give low values 1.01 | S. cerevisiae deletion strains, locus YOR184W, strain ser1, hits give low values 1.03 | S. cerevisiae deletion strains, locus YOR231W, strain MKK1, hits give low values 0.99 | S. cerevisiae deletion strains, locus YOR265W, strain rbl2, hits give low values 1.02 | S. cerevisiae deletion strains, locus YOR270C, strain vph1, hits give low values 0.933 | S. cerevisiae deletion strains, locus YOR290C, strain snf2, hits give low values 0.973 | S. cerevisiae deletion strains, locus YOR316C, strain cot1, hits give low values 1.01 | S. cerevisiae deletion strains, locus YPL051W, strain arl3, hits give low values 0.974 | S. cerevisiae deletion strains, locus YPL055C, strain LGE1, hits give low values 0.958 | S. cerevisiae deletion strains, locus YPL078C, strain atp4, hits give low values 0.983 | S. cerevisiae deletion strains, locus YPL106C, strain sse1, hits give low values 1.09 | S. cerevisiae deletion strains, locus YPL240C, strain hsp82, hits give low values 1.02 | S. cerevisiae deletion strains, locus YPL241C, strain CIN2, hits give low values 1 | S. cerevisiae deletion strains, locus YPL256C, strain CLN2, hits give low values 0.995 | S. cerevisiae deletion strains, locus YPR119W, strain clb2, hits give low values 1.01 | S. cerevisiae deletion strains, locus YPR141C, strain kar3, hits give low values 1.01 | S. cerevisiae deletion strains, locus YPR163C, strain tif3, hits give low values 0.993 | S. cerevisiae deletion strains, locus YPR167C, strain met16, hits give low values 1.01 | S. cerevisiae deletion strains, strain wtn01, hits give low values 1.02 | S. cerevisiae strains, strain wild type, hits give low values 0.993
active: S. cerevisiae deletion strains, locus YLR039C, strain RIC1, hits give low values 1.34 [resistant] | S. cerevisiae deletion strains, locus YLR262C, strain YPT6, hits give low values 1.44 [resistant]
